# Rows were chosen to be rich in hits. Some 4.1% of all compounds tested hit in one or more screens of this group.
# Mdm2 MdmX PPI = disrupts the human Mdm2-MdmX interaction | O15151+Q00987 | AID 485346 | actives 3% (n = 330,000) | inhibition, % at 8 µM | SaOS-2 split-luciferase Mdm2/MdmX complementation, luminescence;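 active = inhibition of at least 50% at 8 µM in the primary screen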
# Target sequence (O15151 whole entry, looked up): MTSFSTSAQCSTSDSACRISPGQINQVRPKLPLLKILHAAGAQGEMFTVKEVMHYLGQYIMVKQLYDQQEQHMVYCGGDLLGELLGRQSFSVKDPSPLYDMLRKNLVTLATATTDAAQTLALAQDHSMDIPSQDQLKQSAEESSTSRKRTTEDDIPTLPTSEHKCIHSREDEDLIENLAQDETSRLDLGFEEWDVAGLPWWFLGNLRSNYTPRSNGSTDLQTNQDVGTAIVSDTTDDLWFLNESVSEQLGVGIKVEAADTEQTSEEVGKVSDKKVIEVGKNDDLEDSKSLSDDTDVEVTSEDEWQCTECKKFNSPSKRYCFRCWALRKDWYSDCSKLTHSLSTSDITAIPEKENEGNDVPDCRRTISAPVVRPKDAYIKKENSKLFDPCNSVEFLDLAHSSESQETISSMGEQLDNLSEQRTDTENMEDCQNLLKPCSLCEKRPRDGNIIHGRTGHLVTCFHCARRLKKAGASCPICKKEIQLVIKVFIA
# Target sequence (Q00987 whole entry, looked up): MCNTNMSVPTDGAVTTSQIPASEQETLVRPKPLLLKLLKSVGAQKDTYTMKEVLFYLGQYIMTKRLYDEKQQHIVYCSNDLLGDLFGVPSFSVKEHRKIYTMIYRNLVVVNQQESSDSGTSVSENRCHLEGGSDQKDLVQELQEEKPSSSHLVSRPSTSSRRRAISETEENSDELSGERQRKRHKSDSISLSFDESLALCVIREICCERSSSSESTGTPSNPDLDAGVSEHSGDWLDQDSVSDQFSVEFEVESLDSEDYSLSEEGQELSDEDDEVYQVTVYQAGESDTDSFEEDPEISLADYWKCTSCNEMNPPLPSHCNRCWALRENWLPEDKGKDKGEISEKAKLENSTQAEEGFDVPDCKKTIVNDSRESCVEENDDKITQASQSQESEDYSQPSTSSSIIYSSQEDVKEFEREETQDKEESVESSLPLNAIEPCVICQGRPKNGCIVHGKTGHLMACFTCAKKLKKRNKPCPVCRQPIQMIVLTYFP
# Bfl-1 A1 inh = inhibitors of the anti-apoptotic protein A1, read as caspase activation | MEF A1-2A-BIM cells, Caspase-Glo 3/7 luminescence, 3 h; percent of clofoctol response, vehicle zero | caspase activation, % (test concentration not listed) | actives 0.066% (n = 330,000);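 active = over half of replicate activation scores above 10%, or exactly half above 10 with the replicate mean above 10; inconclusive = replicate mean below 10 yet half the replicates above 10; inactive = over half of replicates below 10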
# Beta cell apopt = beta cell apoptosis inhibition; INS-1E cytokine-induced death, ATP luminescence, 48 h; percent of positive-control rescue, neutral wells zero; protection from apoptosis, % (concentration not given with the values); actives 0.8% (n = 300,000); AID 435005;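 active = Every replicate reaches about 75%, or at least half do and their mean reaches it too, limit read from the data; inconclusive = At least half of replicates reach the limit but their mean does not; inactive = Under half of replicates reach the limit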;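 note: higher means more ATP so stronger rescue from cytokine killing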
# aSyn UTR inh = 5' untranslated region of α-synuclein, MLPCN primary screen; AID 1813; inhibition, % (tested at 7.5 µM); alpha-synuclein 5'UTR reporter, inhibitor activity; actives 0.82% (n = 300,000); in the data active = inhibition above about 60%; inconclusive = no clear call, values can overlap the other calls;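 note: H4 neuroglioblastoma cells stably carrying SNCA 5'UTR luciferase fusion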
# CSC inhib = blocks cancer stem cells | cancer stem cell-like cells viability, luminescence | inhibition, % at 7.5 µM | actives 1.1% (n = 300,000) | AID 2717; in the data active = inhibition above about 75%; inconclusive = no clear call, values can overlap the other calls; tested in HMLE shEcad cells
# Mdm2-MdmX conf = human Mdm2/MdmX binding inhibition, confirmed | actives 55% (n = 10,000) | AID 489028 | inhibition, % at 8 µM | shares compounds with Mdm2 MdmX PPI | luminescent assay; in the data active = inhibition above about 40%
# FLuc counter = full-length luciferase inhibition in Mdm2/MdmX counter-screen; shares compounds with Mdm2 MdmX PPI; SaOS-2 full-length luciferase counterscreen, luminescence; inhibition, % at 8 µM; actives 77% (n = 6,200);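 active = mean inhibition at 8 µM reaching about 37%, which flags the compound as non-specific, limit read from the data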;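 note: p53-null SaOS-2 cells with luciferase driven by a doxycycline-inducible promoter; compound on cells about two nights before reading with doxycycline added after day one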
# Hits are given with their value; i = inactive; ? = inconclusive; nt = not tested or not shown.
SMILES,Mdm2 MdmX PPI,Bfl-1 A1 inh,Beta cell apopt,aSyn UTR inh,CSC inhib,Mdm2-MdmX conf,FLuc counter
O=C(Cc1csc(Nc2nc(=S)[nH]c3ccccc23)n1)N1CCN(c2cccc(Cl)c2)CC1,i,i,i,i,i,nt,nt
O=C(CSc1nnc(NC(=O)c2c(F)cccc2F)s1)NC1CCCCC1,i,i,i,i,i,nt,nt
COC(=O)CCC[C@H]1CC2(C[C@H](CCCO[Si](C)(C)C(C)(C)C)N1C(=O)OC(C)(C)C)OCCO2,i,i,i,nt,i,nt,nt
COc1ccccc1N(Cc1ccccc1)S(=O)(=O)c1cccc(C(=O)Nc2ccc(C(C)=O)cc2)c1,i,i,i,i,nt,nt,nt
COc1ccc2[nH]c(=O)c(CN(c3ccccc3OC)S(=O)(=O)c3ccccc3)cc2c1,60,i,i,i,i,i,89
Cc1ccc(N/C(N)=N/c2nc(C)cc(C)n2)cc1,i,i,i,i,i,nt,nt
COc1ccccc1/C=N/NC(=O)c1cc2c(OC)c(OC)ccc2[nH]1,i,i,i,i,i,nt,nt
CC1CCc2sc(C(=O)N3CCN(c4ncccn4)CC3)cc2C1 (centres undefined),i,i,i,i,i,nt,nt
O=C(N/N=C/c1cccc([N+](=O)[O-])c1)c1cc(-c2ccccc2)nc2ccccc12,i,i,i,i,i,nt,nt
COc1cccc(C(=O)Oc2c(Br)cc(Br)cc2/C=N/NC(=O)c2cc(C)[nH]n2)c1,59,i,81,64,i,55,i
OC(CNCCc1ccc(C(F)(F)F)cc1)COC(c1ccccc1)c1ccccc1 (centres undefined),87,i,i,i,107,42,56
Cc1ccc(NC(=O)c2ccccc2OCc2ccc([N+](=O)[O-])cc2)nc1,76,i,i,i,i,60,92
CCN(CC)C(=O)[C@H]1C[C@H](CC(=O)NCc2cccc(C(F)(F)F)c2)C(=O)N2CCc3c([nH]c4cc(-c5ccco5)ccc34)[C@]12C,53,nt,nt,nt,nt,i,nt
O=[N+]([O-])c1cc(/C=N/NC(=S)Nc2ccccc2Cl)ccc1Cl,59,i,i,nt,84,i,nt
Cc1ccc(C)c(-n2nnnc2Sc2nnnn2-c2ccccc2)c1,100.1,i,nt,i,i,78.8,52.2
CC(=O)c1ccc(OCCOc2ccc(C#N)cc2)cc1,i,i,i,i,i,nt,nt
CCN(CC(=O)Nc1c(F)cccc1F)C(=O)C1CC(=O)N(CCc2ccc(OC)c(OC)c2)C1 (centres undefined),i,i,i,nt,nt,nt,nt
CSc1ncccc1C(=O)Nc1ccccc1N1CCOCC1,i,i,i,nt,i,nt,nt
CCC1(c2ccccc2)NC(=O)N(CC(=O)Nc2ccc(N3CCCC3)cc2C)C1=O (centres undefined),i,i,i,i,i,nt,nt
Cc1ccc(NC(=O)Nc2cccc([N+](=O)[O-])c2)cc1F,57,i,93,i,i,44,45
CS(=O)(=O)Nc1ccccc1C(=O)Nc1cc(Cl)cc(Cl)c1,60.4,i,i,i,i,92.2,i
Cc1ccc(S(=O)(=O)NCCn2nc(C)nc2C)cc1,i,i,i,i,i,nt,nt
O=C(Nc1ccc2nc3n(c(=O)c2c1)CCCCC3)c1cc([N+](=O)[O-])ccc1F,98,i,i,i,?,79,i
COc1ccccc1NC1=C(N2CCCCC2)C(=O)c2ccccc2C1=O,74,i,102,i,144,46,i
Cn1ccnc1C(=O)c1cc(SCC(=O)NC2CC2)nc2ccccc12,i,i,i,i,i,nt,nt
SMILES,Mdm2 MdmX PPI,Bfl-1 A1 inh,Beta cell apopt,aSyn UTR inh,CSC inhib,Mdm2-MdmX conf,FLuc counter
C#CCOCCOCCOCCNc1nc(N2CCN(C(=O)CCCCCCCCCCNC(=O)Cn3cc(C[C@@H](C)O)nn3)CC2)nc(N2CCN(C(=O)CCCCCCCCCCNC(=O)[C@H](CCCCN)n3cc(C[C@@H](C)CC)nn3)CC2)n1,93.5,i,i,nt,88.7,54.5,54.9
Cn1cc(CN2CCCC(C(=O)Nc3cccc(-c4cc5ccccc5[nH]4)c3)C2)cn1 (centres undefined),60,i,nt,i,i,i,nt
COc1ccc(Br)cc1S(=O)(=O)N(CC(=O)N1CCN(C)CC1)c1ccccc1,i,i,i,i,i,nt,nt
CC(=O)Nc1sc2c(c1-c1nc3ccccc3s1)CCN(C(C)C)C2,100,?,100,nt,i,69,60
Nc1cc(C(=O)OCC(=O)N2CCC(Cc3ccccc3)CC2)ccc1Cl,i,i,i,nt,nt,nt,nt
O=C(COC(=O)c1ccc2ncsc2c1)Nc1ncc(Cl)cc1Cl,i,i,i,i,i,nt,nt
CC1=C(C(=O)OCc2ccc3c(c2)OCO3)C(c2ccc(Cl)cc2)NC(=O)N1 (centres undefined),84,nt,nt,i,nt,92,51
COc1ccc2[nH]c(=O)c(CN(c3ccccc3)S(=O)(=O)c3ccccc3)cc2c1,i,i,i,i,i,nt,nt
O=c1c2ccccc2nc(/C=C/c2cc(Br)ccc2O)n1CCO,65,i,i,i,i,57,i
COc1ccccc1NS(=O)(=O)c1ccc(C)c(NS(=O)(=O)c2cc(C(=O)O)cc(C)c2C)c1,i,i,i,i,nt,nt,nt
O=c1/c(=C/c2ccc(O)cc2)sc2nc3cc(Br)cnc3n12,57.9,i,i,i,i,i,39.5
CCOc1ccc(NC(=O)CN2C(=O)NC3(CCCCCC3)C2=O)cc1,i,i,i,nt,i,nt,nt
C#CCOCCOCCOCCNc1nc(N2CCN(C(=O)CCCCCCCCCCNC(=O)[C@H](CCCCN)n3cc(C)nn3)CC2)nc(N2CCN(C(=O)CCCCCCCCCCNC(=O)[C@@H]([C@H](C)CC)n3cc(CCCCCN)nn3)CC2)n1,100.3,i,94.4,nt,168.3,99.6,i
COC(=O)c1ccc(CNC(=O)C(NC(=O)c2ccco2)C(C)C)cc1 (centres undefined),i,i,i,i,i,nt,nt
COc1nc(/C=C/N(C)C)c([N+](=O)[O-])c(OC)n1,52,i,i,i,i,i,nt
Cc1csc(=O)n1CCC(=O)OCC(=O)NNC(=O)c1ccccc1,i,i,i,i,i,nt,nt
C=CCS(=O)(=O)c1nc2ccccc2s1,63,i,i,i,i,i,42
COc1ccccc1C1=NN(C(=O)c2ccccc2)C(c2ccc(Br)cc2)C1 (centres undefined),i,i,i,i,i,nt,nt
CCCCc1ccc(N/C(N)=N/c2nc(C)cc(C)n2)cc1,66,i,124,i,i,i,nt
CCc1nc2ccccc2c2nc3ccccc3n12,i,i,i,i,i,nt,nt
CCC1C(=O)C[C@H]2CCN3C(=O)CCCC1C23 (some centres undefined),i,nt,nt,nt,nt,nt,nt
CCCN(CC(=O)Nc1ccccc1C)C(=O)CCl,95.1,i,i,i,i,97.2,49.0
